Compound activity: PubChem BioAssay, National Center for Advancing Translational Sciences (NCATS)
Shown are actives, neighbours in structure and some others; about 21% of the full set was active somewhere.
AMA1 RON2 block = disrupts binding of P. falciparum AMA1 to RON2 | AlphaScreen AMA1-biotinylated RON2 peptide binding | Potency, µM (titrated, usually from 58.2 µM), without a hit: at the highest dose activity change, negative = inhibition, most hits filed as inhibitors | hit rate 0.2% among 360,000 | AID 720542;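 note: potency is the fitted concentration of half-maximal effect; 0% = vehicle wells and -100% = peptide control; nearly all actives have a fitted effect of over 45% in size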
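AMA1 (3D7) with his tag at 25 nM final met compounds first, then biotinylated RON2 peptide at 25 nM; detection used donor plus acceptor beads, 10 µg/mL apiece, read by AlphaScreen after 30 min at room temperature.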
Shiga inhibitor = Shiga toxin inhibition; Vero cells, Shiga toxin protein synthesis inhibition reporter; hit rate 9.2% among 290,000; inhibition, % at 38.7 µM; AID 2315; in the data active = inhibition mostly above about 28%, no sharp cut-off; inactive = mostly below about 43%; note: 0% is about no effect
Pf growth 96h = P. falciparum growth inhibition at 96 hour, primary screen for plastid delayed-death inhibitors. AID 504834. hit rate 6.9% among 320,000. P. falciparum luciferase reporter growth, 96 h. Potency, µM (top dose mostly 28.7 µM), without a hit: at the top dose activity change, negative = inhibition, actives largely listed as inhibitors; note: potency is the fitted concentration of half-maximal effect; % is set by controls: 0 for no effect and ±100 for the full control effect
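P. falciparum expressing integrated firefly luciferase grown in erythrocytes (2% hematocrit, 0.05% parasitemia final) with compounds for 96 hours at 37 C, 5% CO2. Growth inhibition read as loss of luminescence after adding luciferase detection reagent.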
HCV inhibitor = blocks hepatitis C virus; Huh7.5.1 HCVcc-Cre infection, luciferase reporter, 44 h; Potency, µM (series often up to 41.8 µM), for inactives: top-dose activity change, negative = inhibition, usual class: inhibitors; hit rate 3.4% among 340,000; note: potency is the fitted concentration of half-maximal effect; % is set by controls: 0 for no effect and ±100 for the full control effect
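Infectious HCV cell culture screen: compound-treated cells (1,000/well, pre-plated 4 h) are infected with HCVcc-Cre at roughly 0.5 moi and grown 44 h. Infection is quantified by luciferase signal after 15 min substrate incubation at room temperature.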
Cycloheximide cs = affects cycloheximide protein synthesis inhibition readout, counter-screen; cell reporter, cycloheximide protein synthesis inhibition counterscreen; max response, %; hit rate 12% among 300,000; AID 2314; in the data active = max response mostly above about 13%, no sharp cut-off; inactive = mostly below about 14%; note: read at 38.3 µM for the half of the compounds with a filed dose; 0% is about no effect
Pf growth 48h = P. falciparum growth inhibition at 48 hours (one generation); P. falciparum luciferase growth in erythrocytes, 48 h; Potency, µM (series often up to 28.7 µM), for inactives: top-dose activity change, negative = inhibition, most hits filed as inhibitors; hit rate 5.9% among 310,000; note: potency is the fitted concentration of half-maximal effect; % is set by controls: 0 for no effect and ±100 for the full control effect
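Luciferase-expressing P. falciparum in infected erythrocytes (2% hematocrit, 0.1% parasitemia final) in RPMI 1640/0.5% Albumax were exposed to compound for 48 hours at 37 C, 5% CO2; growth read as luminescence.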
* = called active by the depositor; ? = inconclusive; · = no result shown; + = active, no number; [ ] = another dose, or the depositor's remark. Unless noted, calls come from the whole dose curve; as a rule, active = well fitted curve in the direction sought with a large enough effect; inconclusive = small, poorly fitted or top-dose-only effect, or another doubt; inactive = no such curve, though single readings can be large; an effect the other way counts as inactive or inconclusive.

SMILES	AMA1 RON2 block	Shiga inhibitor	Pf growth 96h	HCV inhibitor	Cycloheximide cs	Pf growth 48h
O/N=C/c1ccc2cccc(OCc3ccccc3)c2n1	0%	-5	-1%	?	-1	9%
O=C(NC(=S)Nc1ccccc1[N+](=O)[O-])c1ccccc1Cl	21%	125*	19%	-10%	48*	-29%
Cc1ccc(C(C)C)cc1-n1nnc(-c2cccc(Cc3ccc4ccccc4c3)c2)c1C(C)O (stereo not drawn)	2%	·	·	·	·	·
C[C@@H](C(=O)Nc1ccc2ccccc2c1)[C@H]1C[C@]1(C)[C@H](NS(=O)(=O)c1ccccc1)c1ccccc1	-4%	11	?	?	-3	1µM*
CC(=O)N1N=C(c2cccc(NS(C)(=O)=O)c2)CC1c1ccc2c(c1)OCO2 (stereo not drawn)	-4%	42	-87%	-19%	13*	26%
Cc1cc(NC(=O)CCC(=O)N(c2ccc(F)cc2)C(C(=O)NC2CCCC2)c2ccc(C)o2)no1 (stereo not drawn)	0%	13	32%	-11%	18	9.3µM*
Cc1ccc(NC(=O)C2CCCCC2C(=O)O)cc1Cl (stereo not drawn)	?	2	?	18%	-6	16%
CN(C)c1ccc(/C=C/c2cccc[n+]2[O-])cc1	-7%	59*	249%	11%	33*	148%
O=c1c2ccccc2nc(/C=C/c2ccccc2)n1CCCO	-13%	6	1%	-7%	11	?
COc1cc(/C=C/C(=O)OCC(=O)Nc2c(C)n(C)n(-c3ccccc3)c2=O)cc(OC)c1OC	20%	·	10µM*	8%	·	?
CCc1nc2ccc(C(=O)Nc3cccc(OCC(=O)N(C)C)c3)cn2c1N(C)C(=O)c1ccncc1	-1%	·	·	·	·	·
O=C(Cc1ccc(-c2ccccc2)cc1)Nc1ccccc1	-11%	21	-3%	-1%	22*	13%
CCC(C)(C)n1nnnc1CN1CCC(NC(=O)c2ccc(Br)cc2)CC1	-3%	-6	4.1µM*	?	4	?
COc1cccc(C(=O)NCCN2CCC(n3c(=O)[nH]c4ccccc43)CC2)c1	-2%	·	·	·	·	·
CSc1nc2ccccc2n1Cc1c(Cl)cccc1Cl	-4%	-2	12µM*	?	-2	·
Cc1cc(C)nc(N2Cc3ccccc3C2=N)n1	4%	35	?	0%	19	15µM*
O=C(N/N=C/c1ccc(OCC(=O)N2CCCCC2)cc1)c1ccccc1O	18%	22	29%	-2%	12	1%
Cc1nnc2n(c1=O)C(CS(=O)(=O)c1ccc3ccccc3c1)CS2 (stereo not drawn)	3%	-2	152%	-10%	14	-17%
CCOc1nc2cccc(C(=O)O)c2n1Cc1ccc(-c2ccccc2-c2nn[nH]n2)cc1	·	·	2.1µM*	·	·	?
Cc1ccc(S(=O)(=O)/C=C2\OCc3ccccc32)cc1	-11%	·	·	·	·	·
S=C(NC1CC1)N1CCc2ccccc2C1	0%	-2	15%	10%	-1	6%
Cc1ccnc(NC(=O)C23CC4CC(CC(C4)C2)C3)c1	12%	27	5%	-13%	12*	?
CS(=O)(=O)N1CCN(c2nnc(-c3ccccc3)c3ccccc23)CC1	1%	-19	-7%	-4%	-4	-24%
CC(=O)OCC=C1CCC2C3CC(C)C4=CC(=O)CCC4(C)C3C(O)CC12C (stereo not drawn)	-3%	·	·	-10%	·	·
Cc1nc(-c2ccc3c(c2)OCCCO3)cs1	-3%	87*	231%	-15%	45*	333%
SMILES	AMA1 RON2 block	Shiga inhibitor	Pf growth 96h	HCV inhibitor	Cycloheximide cs	Pf growth 48h
COCc1ccc(CN2CCc3c([nH]c4ccccc34)C2CC(C)C)o1 (stereo not drawn)	0%	8	6.6µM*	-2%	1	?
CCN1CCN(Cc2cc(Br)cc(Br)c2O)CC1	18%	-27	·	?	-5	1.7µM*
N#C/C(=N\Nc1ccccc1Cl)C(=O)c1ccccc1	-5%	-8	?	3%	14	42%
COC(=O)[C@H](CCSC)NC(=O)N1CCN(c2cccc(C(F)(F)F)c2)CC1	4%	7	·	21%	-2	4%
Cc1c(Br)c([N+](=O)[O-])nn1CC(=O)Nc1c(C)n(C)n(-c2ccccc2)c1=O	-2%	-8	2.9µM*	3%	1	17%
O=C1C(Oc2ccccc2)C(c2ccc3c(c2)OCO3)N1CCc1ccc(F)cc1 (stereo not drawn)	0%	2	0%	7%	4	?
CC(C)CNC(=O)c1cc2nc(C3CC3)cc(C(F)(F)F)n2n1	-1%	·	·	7.9µM*	·	·
CN1CC(c2ccccc2Cl)C2(COc3ccccc3C2=O)C12C(=O)Nc1ccccc12 (stereo not drawn)	-19%	55	?	?	16*	?
O=[N+]([O-])c1ccc(O)c(C=Nc2cccc3ccccc23)c1	38%	-3	?	18%	-3	-25%
COC(=O)c1ccc(NC(=S)NN2CCCCC2c2cccnc2)cc1 (stereo not drawn)	14%	33	5%	10%	14*	0%
CCN=c1scc(-c2ccco2)n1/N=C/c1ccc(OC)c(O)c1	?	139*	119%	-17%	54*	17%
COc1ccc(NC(=O)c2ccc(Cl)c(S(=O)(=O)N3CCc4ccccc4C3)c2)cn1	-10%	30	·	11µM*	-2	1.9µM*
O=C(COc1ccccc1)NCC(c1ccco1)N1CCCCC1 (stereo not drawn)	8%	·	?	?	·	?
O=C(/C=C/c1ccccc1)Nc1ccc(Cl)cn1	5%	112*	-20%	?	33*	104%
O=C(CSc1ncccc1-c1nc2ccccc2[nH]1)NCc1ccco1	-3%	56*	1%[5.75 µM]	17%	40*	37%
Cc1ccc2nc(C(=O)N3CCc4c([nH]c5ccccc45)C3c3ccccn3)cn2c1 (stereo not drawn)	-5%	-10	9.3µM*	1%	-4	11%
COC(=O)c1ccc(COc2ccccc2/C=N/Nc2cccc(C(=O)O)c2)cc1	10%	80*	36%	5%	55*	8%
O=C(NCc1ccco1)c1ccc(Oc2ccccc2)cc1	-5%	76*	7.4µM*	?	55*	·
